Laboratory results published in PubChem BioAssay AID1159580 (chemical genetic matrix, 2015).
“And” between values parts separate entries of the source, which are not always exact repeats. Identical values can stand only once. The whole screen tested about 5,500 compounds, of which about 2,000 (36%) were called active. About 18% were inconclusive and are not listed. Cut-off read from the data, not from the text of the source: active = normalized growth mostly below about 0.91 (no sharp cut-off); inconclusive = no clear call, values can overlap the other calls; inactive = mostly above about 0.92. Some of the results follow.

Test: chemical genetic growth profiling, strain panel (AID 1159580);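 note: tested at 20 µM; growth read once vehicle control cultures reached saturation at 30 °C; 1 = growth at the plate median or of vehicle wells; lower values mean less growth of the strain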
Conditions: S. cerevisiae deletion strains, growth OD

Measured: normalized growth

Cc1ccsc1/C=C/C1=NCCCN1C
inactive: locus YAL013W, strain DEP1, stronger effect = lower value 1.01 | locus YAL021C, strain ccr4, stronger effect = lower value 1 | locus YAL026C, strain drs2, stronger effect = lower value 0.996 | locus YAL030W, strain snc1, stronger effect = lower value 0.996 | locus YBL061C, strain skt5, stronger effect = lower value 0.984 | locus YBR009C, strain hhf1, stronger effect = lower value 1 | locus YBR021W, strain FUR4, stronger effect = lower value 1.02 | locus YBR023C, strain chs3, stronger effect = lower value 0.984 | locus YBR171W, strain sec66, stronger effect = lower value 0.99 | locus YBR229C, strain ROT2, stronger effect = lower value 1.01 | locus YBR231C, strain swc5, stronger effect = lower value 1.07 | locus YBR279W, strain paf1, stronger effect = lower value 0.992 | locus YCL011C, strain gbp2, stronger effect = lower value 0.982 | locus YCL016C, strain dcc1, stronger effect = lower value 0.996 | locus YCL029C, strain bik1, stronger effect = lower value 0.969 | locus YCL061C, strain MRC1, stronger effect = lower value 0.992 | locus YCL069W, strain vba3, stronger effect = lower value 0.986 | locus YCR088W, strain abp1, stronger effect = lower value 0.993 | locus YDL005C, strain med2, stronger effect = lower value 0.983 | locus YDL035C, strain GPR1, stronger effect = lower value 1.02 | locus YDL040C, strain nat1, stronger effect = lower value 0.985 | locus YDL074C, strain BRE1, stronger effect = lower value 0.995 | locus YDL101C, strain DUN1, stronger effect = lower value 0.991 | locus YDL134C, strain PPH21, stronger effect = lower value 1.02 | locus YDL185W, strain tfp1, stronger effect = lower value 0.938 | locus YDL192W, strain arf1, stronger effect = lower value 0.972 | locus YDR001C, strain nth1, stronger effect = lower value 0.996 | locus YDR069C, strain doa4, stronger effect = lower value 0.993 | locus YDR101C, strain arx1, stronger effect = lower value 0.965 | locus YDR137W, strain rgp1, stronger effect = lower value 0.941 | locus YDR150W, strain NUM1, stronger effect = lower value 0.998 | locus YDR159W, strain sac3, stronger effect = lower value 0.998 | locus YDR162C, strain NBP2, stronger effect = lower value 1.01 | locus YDR195W, strain ref2 1.01 | locus YDR297W, strain sur2, stronger effect = lower value 1 | locus YDR318W, strain mcm21, stronger effect = lower value 0.972 | locus YDR334W, strain swr1, stronger effect = lower value 0.986 | locus YDR335W, strain msn5, stronger effect = lower value 0.991 | locus YDR388W, stronger effect = lower value 0.98 | locus YDR392W, strain spt3, stronger effect = lower value 0.992 | locus YDR502C, strain sam2, stronger effect = lower value 1 | locus YEL003W, strain gim4, stronger effect = lower value 0.996 | locus YEL037C, strain rad23, stronger effect = lower value 0.995 | locus YEL061C, strain CIN8 (second series), stronger effect = lower value 0.992 | locus YEL061C, strain CIN8, stronger effect = lower value 1 | locus YER015W, strain faa2, stronger effect = lower value 0.971 | locus YER016W, strain bim1, stronger effect = lower value 0.982 | locus YER110C, stronger effect = lower value 0.982 | locus YER111C, strain swi4, stronger effect = lower value 0.989 | locus YER155C, strain BEM2 (second series), stronger effect = lower value 1 | locus YER155C, strain BEM2, stronger effect = lower value 0.988 | locus YER167W, strain BCK2, stronger effect = lower value 1.01 | locus YFR010W, strain ubp6, stronger effect = lower value 0.992 | locus YGL078C, strain dbp3, stronger effect = lower value 0.984 | locus YGL086W, strain mad1, stronger effect = lower value 1.01 | locus YGL167C, strain pmr1, stronger effect = lower value 0.987 | locus YGL173C, strain kem1, stronger effect = lower value 0.987 | locus YGL227W, strain vid30, stronger effect = lower value 0.991 | locus YGL240W, strain doc1, stronger effect = lower value 1 | locus YGL248W, strain PDE1, stronger effect = lower value 1.02 | locus YGL253W, strain hxk2, stronger effect = lower value 0.995 | locus YGR078C, strain PAC10, stronger effect = lower value 1 | locus YGR135W, strain pre9, stronger effect = lower value 1.01 | locus YGR229C, strain SMI1, stronger effect = lower value 1.03 | locus YGR252W, strain gcn5, stronger effect = lower value 1.06 | locus YHR013C, strain ard1, stronger effect = lower value 0.978 | locus YHR027C, strain rpn1, stronger effect = lower value 0.982 | locus YHR030C, strain SLT2, stronger effect = lower value 1 and 0.986 | locus YHR079C, strain IRE1 (second series), stronger effect = lower value 0.963 | locus YHR079C, strain IRE1, stronger effect = lower value 0.974 | locus YHR094C, strain hxt1, stronger effect = lower value 0.956 | locus YHR129C, strain ARP1, stronger effect = lower value 1 | locus YHR142W, strain chs7, stronger effect = lower value 0.997 | locus YHR200W, strain rpn10, stronger effect = lower value 0.984 | locus YIL066C, strain RNR3, stronger effect = lower value 0.998 | locus YIL073C, strain SPO22, stronger effect = lower value 0.91 | locus YIL125W, strain kgd1, stronger effect = lower value 0.984 | locus YIR030C, strain dcg1, stronger effect = lower value 0.976 | locus YJL092W, strain hpr5, stronger effect = lower value 0.993 | locus YJL095W, strain BCK1 (second series), stronger effect = lower value 0.991 | locus YJL095W, strain BCK1, stronger effect = lower value 0.988 and 1 | locus YJL115W, strain asf1, stronger effect = lower value 0.99 | locus YJL129C, strain trk1, stronger effect = lower value 0.985 | locus YJL134W, strain LCB3, stronger effect = lower value 1 | locus YJL154C, strain vps35, stronger effect = lower value 0.984 | locus YJL164C, strain tpk1, stronger effect = lower value 0.99 | locus YJL166W, strain qcr8, stronger effect = lower value 0.994 | locus YJL168C, strain set2, stronger effect = lower value 0.984 | locus YJL187C, strain SWE1 (second series), stronger effect = lower value 0.99 | locus YJL187C, strain SWE1, stronger effect = lower value 0.997 | locus YJR043C, strain POL32, stronger effect = lower value 1.01 | locus YJR066W, strain TOR1, stronger effect = lower value 0.967
